Results from the supplement of paper PMC10849652.
The full data set covers some 7,900 targets. This sample favours those with a hit. About 0.6% of all pairs of compound and target were hits.

Experiments:
Assay in all cases: log2 fold change, soluble protein after heating vs DMSO (PISA); higher = thermal stabilisation; K562 cells, 10 uM, 30 min; active = over 0.2 and 3.5 SD of the protein, either way, in both replicates (recomputed)
[1] = compound: CS(=O)(=O)c1ccc(-c2cnc(N)c(C(=O)Nc3ccccc3)n2)cc1
Procedure, shortened: (§1)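 Quantification of soluble protein used TMTpro 16plex LC-MS/MS, with channel sums equalised. Samples were the supernatant after 21,000xg for 90 min of pooled aliquots from K562 cells (2×10^6 cells/mL) treated with 10 μM compound for 30 min, heated for 3 min over 48°C-58°C, and extracted in PBS with 0.5% NP-40 at 4°C. Values, from duplicates, describe thermal stability against control samples on a log2 fold-change scale.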

[2] = compound: C[C@H](C1=CC=C(C=C1)C(=O)NC2=C3C=CNC3=NC=C2)N
Procedure, shortened: as §1

duvelisib = compound: C[C@H](Nc1ncnc2nc[nH]c12)c1cc2cccc(Cl)c2c(=O)n1-c1ccccc1 [duvelisib]
Procedure, shortened: as §1

[3] = compound: Cc1cc(SCc2sc(-c3ccc(C(F)(F)F)cc3)nc2C)ccc1OCC(=O)O
Procedure, shortened: as §1

ispinesib = compound: Cc1ccc(C(=O)N(CCCN)[C@@H](c2nc3cc(Cl)ccc3c(=O)n2Cc2ccccc2)C(C)C)cc1 [ispinesib]
Procedure, shortened: as §1

nilotinib = compound: Cc1cn(-c2cc(NC(=O)c3ccc(C)c(Nc4nccc(-c5cccnc5)n4)c3)cc(C(F)(F)F)c2)cn1 [nilotinib]
Procedure, shortened: as §1

[4] = compound: Cc1nc(Nc2n[nH]c3c2CN(C(=O)N[C@H](CN(C)C)c2ccccc2)C3(C)C)c2sccc2n1
Procedure, shortened: as §1

dasatinib = compound: Cc1nc(Nc2ncc(C(=O)Nc3c(C)cccc3Cl)s2)cc(N2CCN(CCO)CC2)n1 [dasatinib]
Procedure, shortened: as §1

[5] = compound: Cc1ncc(-c2ccnc(Nc3ccc(S(C)(=O)=O)cc3)n2)n1C(C)C
Procedure, shortened: as §1

[6] = compound: Cn1cc(-c2ccc3c(c2)CCN3C(=O)Cc2cccc(C(F)(F)F)c2)c2c(N)ncnc21
Procedure, shortened: as §1

[7] = compound: Cn1cc(-c2ccc3nnc(C(F)(F)c4ccc5ncccc5c4)n3n2)cn1
Procedure, shortened: as §1

tipifarnib = compound: Cn1cncc1[C@@](N)(c1ccc(Cl)cc1)c1ccc2c(c1)c(-c1cccc(Cl)c1)cc(=O)n2C [tipifarnib]
Procedure, shortened: as §1

crizotinib = compound: C[C@@H](Oc1cc(-c2cnn(C3CCNCC3)c2)cnc1N)c1c(Cl)ccc(F)c1Cl [crizotinib]
Procedure, shortened: as §1

[8] = compound: C[C@@H]1COCCN1C2=NC(=NC(=C2)C3(CC3)S(=O)(=O)C)C4=C5C=CNC5=CC=C4
Procedure, shortened: as §1

gandotinib = compound: Cc1cc(Nc2cc(CN3CCOCC3)c3nc(C)c(Cc4ccc(Cl)cc4F)n3n2)n[nH]1 [gandotinib]
Procedure, shortened: as §1

tozasertib = compound: Cc1cc(Nc2cc(N3CCN(C)CC3)nc(Sc3ccc(NC(=O)C4CC4)cc3)n2)n[nH]1 [tozasertib]
Procedure, shortened: as §1

doramapimod = compound: Cc1ccc(-n2nc(C(C)(C)C)cc2NC(=O)Nc2ccc(OCCN3CCOCC3)c3ccccc23)cc1 [doramapimod]
Procedure, shortened: as §1

[9] = compound: Cc1cccc(CC(=O)N2CCc3c2ccc(-c2cn(C)c4ncnc(N)c24)c3F)n1
Procedure, shortened: as §1

mubritinib = compound: FC(F)(F)c1ccc(/C=C/c2nc(COc3ccc(CCCCn4ccnn4)cc3)co2)cc1 [mubritinib]
Procedure, shortened: as §1

bafetinib = compound: Cc1ccc(NC(=O)c2ccc(CN3CC[C@H](N(C)C)C3)c(C(F)(F)F)c2)cc1Nc1nccc(-c2cncnc2)n1 [bafetinib]
Procedure, shortened: as §1

Measured: log2 fold change

TM7SF2 (UniProt O76062)
Chain of UniProt O76062 (O76062 whole entry, looked up): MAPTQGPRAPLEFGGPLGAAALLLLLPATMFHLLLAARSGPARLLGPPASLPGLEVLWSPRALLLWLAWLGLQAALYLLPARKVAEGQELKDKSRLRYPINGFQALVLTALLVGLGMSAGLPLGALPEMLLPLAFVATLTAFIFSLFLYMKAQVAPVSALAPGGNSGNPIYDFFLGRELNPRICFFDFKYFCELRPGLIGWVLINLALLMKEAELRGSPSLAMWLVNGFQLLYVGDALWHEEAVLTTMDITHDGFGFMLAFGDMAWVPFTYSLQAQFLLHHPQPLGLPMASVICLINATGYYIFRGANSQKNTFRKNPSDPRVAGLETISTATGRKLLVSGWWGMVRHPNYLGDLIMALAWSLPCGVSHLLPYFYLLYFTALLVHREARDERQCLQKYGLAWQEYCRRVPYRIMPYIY
inactive: [1] -0.044 | [2] 0.028 | duvelisib -0.075 | [3] 0.028 | ispinesib -0.451 | nilotinib -0.113 | [4] -0.059 | dasatinib -0.25 | [5] 0.018 | [6] 0.035 | [7] 0.046 | tipifarnib -0.067

TAOK2 (UniProt Q9UL54)
Chain of UniProt Q9UL54 (Q9UL54 whole entry, looked up): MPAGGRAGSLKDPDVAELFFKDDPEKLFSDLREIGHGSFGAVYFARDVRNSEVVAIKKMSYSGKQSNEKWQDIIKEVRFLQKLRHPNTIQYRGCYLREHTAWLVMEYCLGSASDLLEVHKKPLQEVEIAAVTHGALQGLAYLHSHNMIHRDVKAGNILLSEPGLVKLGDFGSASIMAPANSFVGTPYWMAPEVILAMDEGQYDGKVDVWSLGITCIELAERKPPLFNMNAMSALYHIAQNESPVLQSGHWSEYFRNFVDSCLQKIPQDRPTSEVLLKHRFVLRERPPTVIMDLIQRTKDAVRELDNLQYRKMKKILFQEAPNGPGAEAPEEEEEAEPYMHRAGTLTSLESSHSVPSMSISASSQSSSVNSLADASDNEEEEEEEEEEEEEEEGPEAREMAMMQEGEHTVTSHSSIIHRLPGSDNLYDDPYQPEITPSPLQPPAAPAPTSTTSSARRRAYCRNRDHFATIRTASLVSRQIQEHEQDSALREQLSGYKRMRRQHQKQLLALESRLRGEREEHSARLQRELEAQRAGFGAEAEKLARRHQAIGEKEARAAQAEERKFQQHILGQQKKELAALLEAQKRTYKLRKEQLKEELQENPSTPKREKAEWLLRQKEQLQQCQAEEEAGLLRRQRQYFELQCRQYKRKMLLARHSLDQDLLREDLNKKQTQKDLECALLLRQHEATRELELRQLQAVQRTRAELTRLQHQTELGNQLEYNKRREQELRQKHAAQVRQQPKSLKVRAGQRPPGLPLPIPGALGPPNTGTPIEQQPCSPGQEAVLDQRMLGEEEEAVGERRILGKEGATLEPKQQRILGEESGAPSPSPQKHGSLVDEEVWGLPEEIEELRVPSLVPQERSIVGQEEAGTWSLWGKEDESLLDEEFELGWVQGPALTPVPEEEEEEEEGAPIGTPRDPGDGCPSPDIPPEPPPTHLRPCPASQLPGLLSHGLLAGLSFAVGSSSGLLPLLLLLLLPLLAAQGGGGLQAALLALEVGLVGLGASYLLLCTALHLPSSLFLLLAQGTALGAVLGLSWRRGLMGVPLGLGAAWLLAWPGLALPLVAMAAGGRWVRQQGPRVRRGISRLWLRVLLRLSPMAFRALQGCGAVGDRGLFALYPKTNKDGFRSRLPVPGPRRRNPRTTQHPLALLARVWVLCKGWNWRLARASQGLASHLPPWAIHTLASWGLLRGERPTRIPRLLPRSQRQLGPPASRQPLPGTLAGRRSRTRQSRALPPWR
inactive: crizotinib 0.157 | [8] -0.108 | gandotinib -0.045 | tozasertib -0.02 | doramapimod -0.036 | ispinesib 0.035 | [9] 0.092 | nilotinib -0.032 | [4] 0.048 | [5] -0.028 | [7] -0.093 | tipifarnib 0.014 | mubritinib 0.01

SSB (UniProt E7ERC4)
inactive: duvelisib 0.399 | gandotinib -0.352 | [3] 0.337 | [9] -0.025 | dasatinib -0.528 | mubritinib -0.063

TK1 (UniProt K7ERV3)
inactive: [1] 0 | [8] 0.021 | [2] 0.182 | duvelisib 0.046 | gandotinib -0.029 | tozasertib 0.012 | [3] -0.041 | ispinesib 0.005 | bafetinib -0.03 | [9] 0.022 | nilotinib -0.108 | [4] -0.018 | dasatinib 0.018 | [5] -0.076 | [6] 0.176 | [7] 0.016 | tipifarnib 0.03 | mubritinib 0.037

TEX30 (UniProt Q5JUR7)
Chain of UniProt Q5JUR7 (Q5JUR7 whole entry, looked up): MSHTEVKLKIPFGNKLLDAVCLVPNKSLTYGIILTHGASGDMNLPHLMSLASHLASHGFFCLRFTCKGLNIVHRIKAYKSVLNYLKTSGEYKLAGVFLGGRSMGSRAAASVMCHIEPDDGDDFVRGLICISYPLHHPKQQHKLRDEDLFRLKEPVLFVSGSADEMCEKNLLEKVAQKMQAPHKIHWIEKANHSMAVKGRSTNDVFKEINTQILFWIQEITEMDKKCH
inactive: crizotinib -0.206 | [8] 0.073 | [2] 0.044 | duvelisib 0.031 | gandotinib -0.292 | tozasertib 0.045 | [3] 0.067 | doramapimod 0.059 | ispinesib -0.295 | bafetinib -0.01 | [9] -0.053 | nilotinib -0.147 | [4] -0.095 | dasatinib -0.2 | [5] -0.016 | [6] 0.084 | [7] -0.004 | tipifarnib -0.18 | mubritinib 0.033

SOX5 (UniProt P35711)
Chain of UniProt P35711 (P35711 whole entry, looked up): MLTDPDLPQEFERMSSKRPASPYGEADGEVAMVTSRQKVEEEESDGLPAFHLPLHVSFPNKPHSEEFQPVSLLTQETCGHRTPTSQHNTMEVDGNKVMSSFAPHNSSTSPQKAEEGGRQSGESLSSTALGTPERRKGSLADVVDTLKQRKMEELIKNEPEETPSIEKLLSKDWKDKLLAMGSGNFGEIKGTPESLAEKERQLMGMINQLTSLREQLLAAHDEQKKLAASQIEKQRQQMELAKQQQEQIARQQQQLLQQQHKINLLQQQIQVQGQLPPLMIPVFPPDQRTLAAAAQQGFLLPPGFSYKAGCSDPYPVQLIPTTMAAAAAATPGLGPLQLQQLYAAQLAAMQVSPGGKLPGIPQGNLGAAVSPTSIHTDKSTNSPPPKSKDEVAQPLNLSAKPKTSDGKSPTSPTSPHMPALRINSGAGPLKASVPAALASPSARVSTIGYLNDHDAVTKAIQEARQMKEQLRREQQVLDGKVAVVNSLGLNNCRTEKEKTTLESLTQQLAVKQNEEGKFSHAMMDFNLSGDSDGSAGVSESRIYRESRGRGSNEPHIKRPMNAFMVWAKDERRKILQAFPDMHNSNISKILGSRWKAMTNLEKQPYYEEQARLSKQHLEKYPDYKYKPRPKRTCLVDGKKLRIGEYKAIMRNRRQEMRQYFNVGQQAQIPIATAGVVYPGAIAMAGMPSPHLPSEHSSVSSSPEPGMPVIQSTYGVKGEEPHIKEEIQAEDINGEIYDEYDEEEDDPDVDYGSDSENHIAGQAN
inactive: [1] 0.07 | crizotinib 0.046 | [2] 0.041 | tozasertib 0.045 | doramapimod 0.054 | ispinesib 0.004 | bafetinib -0.06 | [4] -0.011 | [5] 0.211 | [6] 0.042 | [7] -0.039 | tipifarnib 0.027 | mubritinib 0.064
active: nilotinib -0.437

SLC39A1 (UniProt Q9NY26)
Chain of UniProt Q9NY26 (Q9NY26 whole entry, looked up): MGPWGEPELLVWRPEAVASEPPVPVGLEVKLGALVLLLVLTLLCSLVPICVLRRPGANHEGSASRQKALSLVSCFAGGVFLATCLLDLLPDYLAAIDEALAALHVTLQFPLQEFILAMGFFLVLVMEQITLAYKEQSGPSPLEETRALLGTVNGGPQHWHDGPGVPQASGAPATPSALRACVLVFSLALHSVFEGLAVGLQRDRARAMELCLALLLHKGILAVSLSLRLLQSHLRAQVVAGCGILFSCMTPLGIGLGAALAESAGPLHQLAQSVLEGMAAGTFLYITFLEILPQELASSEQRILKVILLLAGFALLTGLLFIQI
inactive: [2] 0.023 | gandotinib -0.137 | [9] 0.116 | [6] -0.17

SYK (UniProt P43405)
inactive: [8] -0.093 | [2] 0.053 | duvelisib 0.13 | tozasertib 0.031 | [3] 0.405 | doramapimod 0.179 | ispinesib -0.216 | bafetinib 0.276 | dasatinib -0.356 | [6] 0.141 | [7] -0.041 | tipifarnib 0.075

TBP (UniProt P20226)
inactive: crizotinib 0.048 | [8] -0.021 | [2] 0.303 | duvelisib -0.135 | tozasertib 0.072 | [3] -0.098 | doramapimod -0.023 | ispinesib -0.006 | bafetinib -0.039 | nilotinib 0.008 | [4] 0.093 | dasatinib 0.104 | [5] 0.079 | [6] -0.112 | [7] 0.036 | tipifarnib 0.013 | mubritinib 0.004

SPAG9 isoform 4 (UniProt O60271)
inactive: [1] 0.144 | crizotinib -0.061 | [2] 0.123 | tozasertib 0.142 | doramapimod 0.042 | ispinesib -0.128 | bafetinib -0.301 | nilotinib 0.073 | [4] -0.118 | [5] 0.022 | [6] -0.072 | [7] 0.11 | mubritinib 0.074

SNX15 (UniProt Q9NRS6)
inactive: [1] 0.064 | crizotinib 0.002 | [2] 0.153 | duvelisib -0.012 | gandotinib -0.061 | tozasertib 0.063 | [3] -0.043 | doramapimod 0.136 | ispinesib -0.132 | bafetinib 0.036 | [9] 0.154 | nilotinib -0.064 | [4] -0.17 | dasatinib 0.206 | [5] 0.002 | [6] -0.046 | [7] 0.086 | tipifarnib 0.067 | mubritinib -0.063

SPIN4 (UniProt Q56A73)
inactive: crizotinib 0.108 | doramapimod -0.213

TAF6L (UniProt Q9Y6J9)
inactive: [1] -0.035 | [2] 0.058 | duvelisib 0.246 | gandotinib -0.08 | tozasertib 0.115 | [3] -0.121 | ispinesib -0.045 | [9] -0.078 | nilotinib 0.032 | [4] -0.048 | dasatinib -0.224 | [5] 0.046 | [6] -0.106 | [7] -0.018 | tipifarnib 0.055 | mubritinib 0.104

TDP1 (UniProt Q9NUW8)
inactive: [2] 0.145 | [6] -0.1

SSBP4 (UniProt U3KPY3)
inactive: mubritinib 0.046

TC2N (UniProt Q8N9U0)
active: [4] -0.71
inactive: duvelisib 0.256 | tozasertib -0.095 | [3] -0.072 | ispinesib -0.071 | nilotinib 0.052 | dasatinib 0.068 | [5] -0.024 | [7] -0.153 | mubritinib 0.176

SSBP4 (UniProt Q9BWG4)
Chain of UniProt Q9BWG4 (Q9BWG4 whole entry, looked up): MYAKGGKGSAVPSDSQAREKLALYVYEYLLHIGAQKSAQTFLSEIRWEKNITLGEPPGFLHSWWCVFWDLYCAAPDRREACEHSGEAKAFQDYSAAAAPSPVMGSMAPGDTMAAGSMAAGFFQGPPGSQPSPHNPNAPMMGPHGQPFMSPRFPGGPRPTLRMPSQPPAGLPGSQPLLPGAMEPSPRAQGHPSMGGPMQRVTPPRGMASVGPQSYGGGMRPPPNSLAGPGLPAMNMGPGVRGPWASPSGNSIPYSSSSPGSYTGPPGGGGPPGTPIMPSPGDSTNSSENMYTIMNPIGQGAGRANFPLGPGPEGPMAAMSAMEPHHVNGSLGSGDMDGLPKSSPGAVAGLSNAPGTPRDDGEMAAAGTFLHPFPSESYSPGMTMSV
inactive: [1] -0.054 | crizotinib -0.034 | duvelisib 0.255 | gandotinib -0.121 | tozasertib -0.014 | [3] 0.123 | doramapimod 0.103 | ispinesib 0.148 | bafetinib -0.045 | [9] -0.069 | nilotinib 0.038 | [4] 0.014 | dasatinib -0.021 | [5] 0.053 | [7] 0.033 | tipifarnib 0.301 | mubritinib 0.066

SMIM20 isoform 2 (UniProt Q8N5G0)
Chain of UniProt Q8N5G0 (Q8N5G0 whole entry, looked up): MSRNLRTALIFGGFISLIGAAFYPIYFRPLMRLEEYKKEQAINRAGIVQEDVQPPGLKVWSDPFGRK
inactive: [1] -0.014 | [8] 0.126 | [2] 0.019 | duvelisib 0.086 | gandotinib 0.068 | tozasertib 0.069 | [3] -0.068 | ispinesib 0.089 | bafetinib -0.011 | [9] -0.011 | nilotinib -0.037 | [4] -0.001 | dasatinib 0.012 | [5] -0.102 | [6] 0.05 | [7] 0.156 | tipifarnib 0.017 | mubritinib 0.009

TCOF1 isoform 3 (UniProt Q13428)
Chain of UniProt Q13428 (Q13428 whole entry, looked up): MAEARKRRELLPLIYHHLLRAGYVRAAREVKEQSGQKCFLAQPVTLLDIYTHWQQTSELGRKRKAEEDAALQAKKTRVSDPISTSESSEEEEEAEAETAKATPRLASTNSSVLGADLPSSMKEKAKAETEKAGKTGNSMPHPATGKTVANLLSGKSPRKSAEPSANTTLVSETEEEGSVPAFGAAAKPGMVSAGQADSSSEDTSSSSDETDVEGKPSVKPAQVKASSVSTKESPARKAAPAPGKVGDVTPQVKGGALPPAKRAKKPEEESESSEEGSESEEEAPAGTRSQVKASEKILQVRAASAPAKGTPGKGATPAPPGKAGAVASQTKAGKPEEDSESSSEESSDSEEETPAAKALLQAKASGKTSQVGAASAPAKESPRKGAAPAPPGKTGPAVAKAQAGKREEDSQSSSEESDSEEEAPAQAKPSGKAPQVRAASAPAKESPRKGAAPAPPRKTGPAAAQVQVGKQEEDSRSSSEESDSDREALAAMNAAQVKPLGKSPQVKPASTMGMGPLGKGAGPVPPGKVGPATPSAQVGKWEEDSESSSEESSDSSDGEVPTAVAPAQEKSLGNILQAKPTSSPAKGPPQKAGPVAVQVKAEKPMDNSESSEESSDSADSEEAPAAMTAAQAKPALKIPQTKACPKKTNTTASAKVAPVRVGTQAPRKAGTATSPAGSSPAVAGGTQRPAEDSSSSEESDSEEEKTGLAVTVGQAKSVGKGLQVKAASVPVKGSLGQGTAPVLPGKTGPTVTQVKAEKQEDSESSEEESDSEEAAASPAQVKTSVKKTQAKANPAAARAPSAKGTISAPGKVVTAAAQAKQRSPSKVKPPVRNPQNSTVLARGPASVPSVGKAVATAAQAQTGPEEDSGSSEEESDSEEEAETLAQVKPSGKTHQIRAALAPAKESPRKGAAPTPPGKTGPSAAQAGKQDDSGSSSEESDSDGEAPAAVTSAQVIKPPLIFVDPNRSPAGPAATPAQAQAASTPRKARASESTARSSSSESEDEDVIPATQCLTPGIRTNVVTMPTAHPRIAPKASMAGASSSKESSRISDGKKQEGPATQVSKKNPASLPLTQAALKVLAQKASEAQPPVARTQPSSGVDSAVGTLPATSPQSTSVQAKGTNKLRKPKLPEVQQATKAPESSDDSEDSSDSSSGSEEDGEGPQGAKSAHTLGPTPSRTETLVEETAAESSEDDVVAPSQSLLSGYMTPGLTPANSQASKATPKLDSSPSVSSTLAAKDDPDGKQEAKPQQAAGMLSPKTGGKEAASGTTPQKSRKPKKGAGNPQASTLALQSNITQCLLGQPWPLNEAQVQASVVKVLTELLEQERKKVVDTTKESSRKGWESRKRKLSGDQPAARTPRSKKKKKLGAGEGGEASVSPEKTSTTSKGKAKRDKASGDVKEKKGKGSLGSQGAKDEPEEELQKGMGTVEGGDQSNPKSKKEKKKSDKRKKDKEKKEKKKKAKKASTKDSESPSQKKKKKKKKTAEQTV
inactive: [1] -0.103 | [8] 0.542 | gandotinib -0.166 | tozasertib 0.073 | ispinesib -0.185 | [9] -0.005 | [7] -0.419
